Rows were chosen to be rich in hits. Some 7.6% of all compounds tested hit in one or more screens of this group.
BRCA1 expr up – increases BRCA1 expression. MCF7-BRCA1-FFLuc reporter, luminescence, 48 h; response scale: scaled: vehicle 0%, 10 µM genistein 100%. Potency, µM (doses to about 46.1 µM), usual class: activators. 1.1% of 380,000 active; also: nearly all actives have a fitted effect of over 80% in size
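Cells: MCF7-BRCA1-FFLuc, 2000/well. Exposure: 48 h, 37 °C, 5% CO2. Read: luminescence, 15 min post-substrate. Controls: genistein 10 microM (maximal activation), DMSO (neutral).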
RORgamma inh – blocks mouse ROR gamma transcriptional activity. P51450. Drosophila S2 Gal4-RORgamma UAS-luciferase reporter, 20 h. Potency, µM (doses to about 53.6 µM), most hits filed as inhibitors. 5.4% of 310,000 active. AID 2551; also: nearly all actives have a fitted effect of over 60% in size
Target sequence (P51450 whole entry, looked up, the tested form may be a part): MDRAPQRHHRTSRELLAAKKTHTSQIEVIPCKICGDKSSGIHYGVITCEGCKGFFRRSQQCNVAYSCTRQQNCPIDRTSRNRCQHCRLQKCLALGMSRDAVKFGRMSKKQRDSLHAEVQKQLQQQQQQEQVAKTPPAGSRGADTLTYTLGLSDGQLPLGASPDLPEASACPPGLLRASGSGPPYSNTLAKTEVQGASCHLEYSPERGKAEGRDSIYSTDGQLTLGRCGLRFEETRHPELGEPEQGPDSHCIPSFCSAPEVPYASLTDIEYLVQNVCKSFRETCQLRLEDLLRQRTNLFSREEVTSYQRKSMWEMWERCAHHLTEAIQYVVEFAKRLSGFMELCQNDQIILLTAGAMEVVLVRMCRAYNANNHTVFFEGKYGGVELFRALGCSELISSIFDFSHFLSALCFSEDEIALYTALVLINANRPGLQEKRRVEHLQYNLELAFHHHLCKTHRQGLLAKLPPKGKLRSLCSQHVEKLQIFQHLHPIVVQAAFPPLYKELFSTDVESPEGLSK
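Compounds are pin-transferred onto Drosophila Schneider cells expressing a copper-inducible Gal4–ROR gamma transactivation domain fusion. After 1 hr, copper sulfate is added to 700 uM final; luciferase is read 20 hr later.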
Giardia kill – Giardia lamblia killing; 0.15% of 340,000 active; Giardia lamblia trophozoite viability; activity change, % at 7.66 µM, hits read low; in the data active = activity change below about -80%; inconclusive = between about -30% and that limit;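 also: parasites exposed to compound for two days anaerobically before the ATP read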
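Luminescence from cellular ATP indicates surviving trophozoites (100 cells/well) following 48 hrs anaerobic compound treatment at 37 deg C; signal develops 15-30 min at room temperature.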
ELG1 repair inh – inhibitors of ELG1-dependent DNA repair in HEK293T cells; HEK293T ELG1-luciferase reporter, luminescence, 16 h; DNA damage induced by 5-fluorouridine; 2.3% of 330,000 active; Potency, µM (series often up to 46.1 µM), most hits filed as inhibitors; also: nearly all actives have a fitted effect of over 55% in size
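DMSO vehicle served as the neutral condition. Each well held 2,000 cells given 5-fluorouridine plus compound; after 16 hr at 37 °C/5% CO2, ONE-Glo was added and luciferase measured 30 min later.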
p53 reactivator – mutant p53 re-activation in reporter cells | H1299 p53-A138V BP100-luciferase reporter, luminescence, 24 h | Potency, µM (highest dose often 92.2 µM), most hits filed as activators | 0.063% of 320,000 active | AID 504706; also: nearly all actives have a fitted effect of over 45% in size
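H1299 (p53-null), stable ts p53-A138V + BP100-Luc; 1000 cells/well, Opti-MEM/10% FBS; cpd 4 pt, 1:5; 24 h, 37 deg C, 5% CO2; detection reagent 10 min RT; luminescence.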
Gal4-VP16 FLuc – counter-screen for ROR gamma inhibitors: Gal4-VP16 reporter; Drosophila S2 Gal4-VP16 UAS-luciferase, luminescence, 20 h; 3.5% of 310,000 active; Potency, µM (highest dose often 53.6 µM), most hits filed as inhibitors;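 also: Gal4-VP16 expression switched on by copper sulfate through the metallothionein promoter; nearly all actives have a fitted effect of over 50% in size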
A number is an active result; i = inactive; ? = inconclusive; nt = no result given; [ ] = another dose, or the depositor's remark. Unless noted, calls follow the shape of the dose curve; as a rule, active = well fitted curve in the direction sought with a large enough effect; inconclusive = small, poorly fitted or top-dose-only effect, or another doubt; inactive = no such curve, though single readings can be large; an effect the other way counts as inactive or inconclusive.

SMILES | BRCA1 expr up | RORgamma inh | Giardia kill | ELG1 repair inh | p53 reactivator | Gal4-VP16 FLuc
O=C(NCC1CC1)C1Cc2c(-c3cccc(F)c3)ccnc2O1 (stereo not given) | i | nt | nt | nt | nt | nt
O=C(Nc1ccc(Br)cc1)C1CC(c2c(F)cccc2Cl)=NO1 (stereo not given) | i | ? | i | i | nt | i
O=C(NCC1COc2ccccc2O1)c1cc(S(=O)(=O)N2CCOCC2)c(Cl)cc1Cl (stereo not given) | i | nt | i | 18.3µM | i | nt
COc1ccc(NC(=O)C(NC(=O)CC2NC(=O)NC2=O)c2ccccc2)cc1 (stereo not given) | i | i | i | ? | i | i
Clc1ccc2c(c1)C(C1=NCCN1)c1ccccc1CS2 (stereo not given) | i | i | i | ? | i | i
Cc1cc(C)n(CCNC(=O)c2cc(COc3c(F)cccc3F)on2)n1 | i | i | i | i | i | i
O=C(CCS(=O)(=O)c1ccc(Cl)cc1)Nc1nc(-c2ccncc2)cs1 | i | i | i | 7.3µM | i | i
CC1C/C(=N\NC(=S)NCc2ccccc2)CC(C)(C)C1 (stereo not given) | i | 1.26µM | i | i | i | 2.82µM
CCOC1=NN(c2ncc(C(F)(F)F)cc2Cl)C(=O)C1 | i | i | i | i | i | i
CCCCC/C=C\C/C=C\CCCCCCCC(=O)NCCCC(=O)O | nt | i | nt | nt | nt | i
COc1ccc(CNC(=O)Cn2ncn3c(cc4ccccc43)c2=O)cc1 | i | i | i | i | i | i
COc1cc2c(cc1NC(=S)NC(=O)c1c(OC)cccc1OC)oc1ccccc12 | i | 3.5µM | i | i | i | ?
CC1CCCN(C(=S)NCCc2ccccc2)C1 (stereo not given) | 10µM | ? | i | ? | i | i
CC(C)(C)OC(=O)N[C@H]1C=C[C@H](OC(=O)CC(=O)OCC(F)(F)F)C1 | i | nt | i | ? | i | nt
C[C@H](NC(=O)c1nc[nH]c1C(=O)N[C@@H](Cc1ccccc1)C(=O)OCc1ccccc1)C(=O)OC(C)(C)C | i | ? | i | i | nt | ?
C=CCN1C(=O)c2ccc(C(=O)N(CC)CC(=O)Nc3cc(Cl)ccc3C)cc2C1=O | i | nt | i | i | i | nt
COc1cccc(CN=c2c([N+](=O)[O-])nn(-c3ccccc3C)n2O)c1 | i | ? | -109 | ? | i | i
CCOc1cc(Cl)c(S(=O)(=O)NCc2ccccn2)cc1Cl | i | 13µM | i | i | i | 20µM
COc1ccc(CCNc2nc3ccccc3n3nnnc23)cc1OC | i | i | i | ? | i | i
CC(C)Cc1nnc(NC(=O)CCC(=O)N2CCN(Cc3ccc(F)cc3)CC2)s1 | i | i | i | ? | i | i
COc1ccc(Cl)cc1NC(=S)NCCc1c[nH]c2ccccc12 | i | 5.6µM | i | i | i | 7.1µM
C(/C=C/c1ccco1)=N/N1CCN(c2ccccc2)CC1 | 10µM | i | i | ? | ? | i
S=C(NCCN1CCOCC1)N/N=C/c1cccs1 | i | 1.3µM | i | i | i | 4.5µM
Oc1ccc(NC(=S)N=Nc2c(O)[nH]c3ccc(Br)cc23)cc1 | i | 10µM | i | 16µM | i | ?
COc1cc([C@@H]2CC=C(C(=O)O)[C@H](c3ccc(F)cc3)N2S(=O)(=O)c2ccc(C)cc2)cc(OC)c1OC | i | nt | ? | i | i | nt
SMILES | BRCA1 expr up | RORgamma inh | Giardia kill | ELG1 repair inh | p53 reactivator | Gal4-VP16 FLuc
O=C(Nc1ccccn1)c1cc2ccccc2o1 | i | 3.98µM | ? | ? | i | 6.31µM
O=C(Nc1ccc2c(c1)OCO2)c1ccc2sc([C@@H]3O[C@H](CO)[C@@H](O)[C@H]3O)nc2c1 | 3.2µM | nt | nt | nt | nt | nt
COc1ccc(NC(=O)c2cc(-c3ccccc3O)n[nH]2)cc1Cl | i | i | i | ? | i | i
CC1=CC(C)(C)NC(=S)N1c1cccc(C)c1 | i | 4.5µM | i | i | i | 11µM
CN(C)c1ccc(C(C(=O)NCC2CCCO2)N(Cc2ccccc2)C(=O)c2snc(C(N)=O)c2N)cc1 (stereo not given) | i | i | i | 12µM | i | i
CN(Cc1ccccc1)c1nc(-c2ccc([N+](=O)[O-])cc2)nc2ccccc12 | i | i | i | i | i | i
COC(=O)C1=NN(C(=O)c2ccc(Br)cc2)C(O)(C(C)(C)C)C1 (stereo not given) | i | ? | i | i | i | ?
Cc1cccn2c(/C=N/OCc3cccc(F)c3)c(-c3ccc(Cl)cc3)nc12 | i | 2.2µM | i | i | i | i
CCOC(=O)N/N=C1\CCS(=O)(=O)c2ccc(Cl)cc21 | i | i | i | i | i | i
S=c1nc(-c2ccccc2)c(-c2ccccc2)n[nH]1 | i | 8.9µM | i | i | i | i
O=C(NCCCN1CCOCC1)c1ccc2c(=O)n(Cc3ccc(Cl)cc3)c(=S)[nH]c2c1 | i | 11µM | i | i | i | ?
COc1ccc(OC)c2cc3ccccc3cc12 | i | nt | i | nt | nt | nt
CC(=O)NC(=S)Nc1ccc(NC(=S)NC(=O)/C=C/c2ccco2)cc1 | i | ? | i | i | i | i
O=C(c1ccc([N+](=O)[O-])o1)N1CCN(c2nc3c(Cl)cccc3s2)CC1 | i | nt | ? | ? | i | nt
CC1CCN(S(=O)(=O)c2cn(CC(=O)N3CC(C)CC(C)C3)c(=O)c3ccccc23)CC1 (stereo not given) | i | i | i | i | i | i
Cc1cc2c(c(=O)n1Cc1cccnc1)C(Cc1ccccc1)C(C#N)=C(N)O2 (stereo not given) | i | ? | i | i | i | 14µM
Cc1ccc(S(=O)(=O)Nc2cccc3ncccc23)cc1 | i | i | i | i | i | i
CCOC(=O)c1cnc(-n2nc(C)cc2C)nc1N1CC(C)OC(C)C1 (stereo not given) | i[1.84 µM] | nt | i | nt | nt | nt
CCOC(=O)c1c(NC(=S)Nc2ccccc2)sc(C)c1C | i | 3.55µM | i | ? | i | ?
C/C(=N\Nc1nc(C)cc(C)n1)c1ccc(C)o1 | i | 7.1µM | i | i | i | 10µM
Cc1ccc(NC(=O)c2ccc3c(c2)OCO3)cc1Cl | ? | i | i | ? | i | i
O=C(Nc1ccc(Cl)c(S(=O)(=O)N2CCOCC2)c1)c1ccc2c(c1)OCO2 | i | nt | i | 6.5µM | i | nt
CN(c1ccc(F)cc1)S(=O)(=O)c1ccc(Cl)c(C(=O)Nc2ccncc2)c1 | i | nt | i | 11.6µM | i | nt
CC(C)OC(=O)CCC(=O)Nc1nc2ccccc2s1 | i | ? | i | ? | i | i
COC(=O)C1=NN(C(=O)c2ccccc2)C(O)(c2ccc([N+](=O)[O-])cc2)C1 (stereo not given) | i | 5.01µM | i | i | i | 7.08µM
SMILES | BRCA1 expr up | RORgamma inh | Giardia kill | ELG1 repair inh | p53 reactivator | Gal4-VP16 FLuc
COc1ccc(/C=C/C(=O)c2ccc(O)cc2)cc1 | ? | 2.51µM | ? | ? | ? | 7.08µM
Cc1ccc(C(=O)C(C)OC(=O)c2cc(=O)[nH]c3ccccc23)cc1 (stereo not given) | i | nt | i | i | i | nt
CCN1CCC2(CC1)N=C(c1ccc(F)cc1)C(=S)N2C(=O)c1ccc(C(C)(C)C)cc1 | i | 3.98µM | i | i | i | ?
O=C(Nc1nccs1)c1ccc(COc2c(F)c(F)cc(F)c2F)o1 | i | nt | i | ? | i | nt
CC1CCN(C(=O)c2[nH]cnc2C(=O)N[C@@H](Cc2ccccc2)C(=O)OC(C)(C)C)CC1 | i | ? | i | i | i | 20µM
O=S(=O)(Nc1ccc(C(O)(C(F)(F)F)C(F)(F)F)cc1)c1ccc(Cl)c2nonc12 | i | nt | nt | nt | nt | nt
CCCNS(=O)(=O)c1ccc(CCC(=O)NCC2CCCO2)cc1 (stereo not given) | i | i | i | i | i | i
CCNC(=S)NNC(=O)CSc1nc2ccccc2n1C | i | 0.224µM | i | i | i | 0.708µM

Assay outcomes (PubChem BioAssay)
